From the supplement of paper PMC9694430
Several values for one entry are separate records, joined by “and”; a condition that tells them apart may be missing. Equal entries are not always repeated.

How the values were obtained:
Experiment in all cases: thermal shift delta Tm vs DMSO control; higher = stronger stabilization (binding)
Settings in all cases: 12.5 µM; protein concentration 2 µM
[1] = system: LOC_OS01G01410-cb001
In short: (§1)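 Purified, E. coli-expressed rice kinase domain constructs were tested by differential scanning fluorimetry in 96-well plates: 19.5 μl of 2 μM kinase in 100 mM potassium phosphate pH 7.5, 150 mM NaCl, 10% glycerol, 5 × SYPRO Orange, plus compound in DMSO. Fluorescence was read from 25°C to 95°C at 0.05°C/s. Melting temperatures came from Boltzmann fits, and the shift is the triplicate mean relative to protein with DMSO alone.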

[2] = system: LOC_OS01G02750-cb003
In short: as §1

[3] = system: LOC_OS01G10900-cb004
In short: as §1

[4] = system: LOC_OS01G13800-cb001
In short: as §1

[5] = system: LOC_OS01G14860-cb001
In short: as §1

[6] = system: LOC_OS01G21960-cb002
In short: as §1

[7] = system: LOC_OS01G39600-cb002
In short: as §1

[8] = system: LOC_OS01G48390-cb002
In short: as §1

[9] = system: LOC_OS01G51400-cb002
In short: as §1

[10] = system: T1, LOC_OS01G52050-cb004
T1 sequence (whole entry): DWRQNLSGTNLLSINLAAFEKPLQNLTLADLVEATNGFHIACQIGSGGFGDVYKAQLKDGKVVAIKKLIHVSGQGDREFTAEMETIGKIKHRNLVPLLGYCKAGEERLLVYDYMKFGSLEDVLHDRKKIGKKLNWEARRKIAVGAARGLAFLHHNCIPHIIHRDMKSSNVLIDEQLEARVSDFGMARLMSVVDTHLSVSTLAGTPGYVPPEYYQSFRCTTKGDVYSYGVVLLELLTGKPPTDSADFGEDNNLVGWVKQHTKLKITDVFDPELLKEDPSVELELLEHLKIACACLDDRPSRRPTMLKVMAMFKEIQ
In short: as §1

[11] = system: LOC_OS01G57100-cb003
In short: as §1

[12] = system: LOC_OS01G60330-cb001
In short: as §1

[13] = system: LOC_OS01G60700-cb002
In short: as §1

[14] = system: LOC_OS01G63280-cb003
In short: as §1

[15] = system: LOC_OS01G67340-cb003
In short: as §1

[16] = system: LOC_OS01G70970-cb002
In short: as §1

[17] = system: LOC_OS02G07810-cb001
In short: as §1

[18] = system: LOC_OS02G08530-cb003
In short: as §1

[19] = system: LOC_OS02G14120-cb001
In short: as §1

[20] = system: LOC_OS02G17970-cb001
In short: as §1

SMILES	thermal shift delta Tm [1]	thermal shift delta Tm [2]	thermal shift delta Tm [3]	thermal shift delta Tm [4]	thermal shift delta Tm [5]	thermal shift delta Tm [6]	thermal shift delta Tm [7]	thermal shift delta Tm [8]	thermal shift delta Tm [9]	thermal shift delta Tm [10]	thermal shift delta Tm [11]	thermal shift delta Tm [12]	thermal shift delta Tm [13]	thermal shift delta Tm [14]	thermal shift delta Tm [15]	thermal shift delta Tm [16]	thermal shift delta Tm [17]	thermal shift delta Tm [18]	thermal shift delta Tm [19]	thermal shift delta Tm [20]
Oc1c(F)cc(-c2cnccc2-c2ccc(N3CCOCC3)cc2)cc1F	0.86 °C	0.33 °C	0.19 °C	0.41 °C	0.2 °C	0.65 °C	-0.24 °C	0 °C	0.36 °C	-0.22 °C	1.14 °C	1.01 °C	0.34 °C	0.58 °C	0.1 °C	0.21 °C	0.35 °C	0.7 °C	0.35 °C	0.29 °C
Cc1nc(Nc2cnn(C3CCNCC3)c2)nc2c1N(C)C(=O)c1cc3ccccc3cc1N2C	0.36 °C	0.48 °C	-0.09 °C	0.39 °C	-0.18 °C	0.66 °C	-1.52 °C	0.62 °C	0.18 °C	0.38 °C	0.83 °C	1.06 °C	0.29 °C	0.05 °C	1.06 °C	0.51 °C	0.09 °C	1.07 °C	1.04 °C	-0.03 °C
CNC(=O)c1ccccc1Nc1nc(Nc2ccc(N3CCOCC3)cc2OC)ncc1Cl	0.74 °C	1.05 °C	1.53 °C	-0.3 °C	0.28 °C	0.37 °C	-6.71 °C	0.8 °C	0.36 °C	1.17 °C	2.81 °C	0.04 °C	1.25 °C	0.09 °C	0.32 °C	2.69 °C	0.19 °C	4.3 °C	5.33 °C	1.35 °C
C[C@@H]1CCN(C(=O)CC#N)C[C@@H]1N(C)c1ncnc2[nH]ccc12	0.9 °C and -0.07 °C	0.59 °C and 1.29 °C	1.82 °C and 1.15 °C	-0.91 °C and -0.21 °C	0.33 °C and 0.19 °C	0.43 °C and 0.81 °C	1.17 °C and 1.71 °C	1.08 °C and 0.82 °C	0.59 °C and 0.38 °C	0.05 °C and 0.04 °C	1.55 °C and 1.07 °C	0.87 °C and 1.25 °C	0.98 °C and 1.64 °C	0.28 °C and 0.78 °C	0.15 °C and 0.3 °C	0.37 °C and 0.59 °C	0.22 °C and 0.98 °C	0.94 °C and 0.96 °C	0.97 °C and 0.47 °C	0 °C and 1.09 °C
CS(=O)(=O)N1CCN(Cc2cc3nc(-c4cccc5[nH]ncc45)nc(N4CCOCC4)c3s2)CC1 [Pictilisib (GDC-0941)]	1.2 °C	0.47 °C	0.85 °C	0.43 °C	1.21 °C	0.24 °C	0.57 °C	2.14 °C	-0.08 °C	-0.11 °C	0.25 °C	2.44 °C	0.85 °C	-0.25 °C	-0.42 °C	0.62 °C	0.7 °C	1.22 °C	0.32 °C	0.17 °C
CCCCNc1ncc2c(-c3ccc(CN4CCN(C)CC4)cc3)cn([C@H]3CC[C@H](O)CC3)c2n1	5.57 °C	6.91 °C	0.53 °C	-0.91 °C	2.44 °C	2.55 °C	7.19 °C	3.3 °C	0.81 °C	9.81 °C	3.5 °C	14.9 °C	0.56 °C	0.95 °C	10.1 °C	8.18 °C	-0.25 °C	5.26 °C	12.2 °C	-0.42 °C
